# Experimental data: PubChem BioAssay (Tox21)
# Values without a mark were called inactive. Results filed as inconclusive are left out. A call without a number means that no potency is given here. Active and inactive are the calls of the source. Unless noted, calls follow the shape of the dose curve; as a rule, active = well fitted curve in the direction sought with a large enough effect in the repeat runs; inconclusive = weak or mixed curves; inactive = flat fitted curve, though single readings scatter.
# What was measured:
# [1] = qHTS assay to test for compound auto fluorescence at 535 nm (green) in HEK293 cells (AID 720680)
# [2] = qHTS assay to test for compound auto fluorescence at 460 nm (blue) in HEK293 cell free culture (AID 720681)
# Method in brief: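 Compounds were added to cell-free DMEM with 10% FBS and fluorescence read directly. The blue channel used 405 nm excitation and 460 nm emission, with triamterene as the reference fluorophore.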
# [3] = qHTS assay to test for compound auto fluorescence at 535 nm (green) in HEK293 cell free culture (AID 720682)
# Method in brief: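 Intrinsic compound fluorescence is measured in culture medium containing 10% FBS, with excitation at 485 nm and detection at 535 nm, referenced to fluorescein.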
# [4] = qHTS assay to test for compound auto fluorescence at 590 nm (red) in HEK293 cell free culture (AID 720683)
# Method in brief: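 Cell-free wells of DMEM with 10% FBS received compound, and intrinsic fluorescence was read at excitation/emission 540/590 nm. Values expressed as equivalence to Rose Bengal sodium.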
# [5] = qHTS assay to test for compound auto fluorescence at 590 nm (red) in HepG2 cell free culture (AID 720684)
# Method in brief: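 Compounds are added to culture medium (MEM, 10% FBS) lacking cells, then fluorescence is read at excitation 540 nm, emission 590 nm, with Rose Bengal sodium as the equivalency standard.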
# [6] = qHTS assay to test for compound auto fluorescence at 535 nm (green) in HepG2 cell free culture (AID 720686)
# [7] = qHTS assay to test for compound auto fluorescence at 460 nm (blue) in HepG2 cells (AID 720687)
# Method in brief: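 HepG2 cells in MEM with 10% FBS, attached overnight at 37 C, were exposed to compound or DMSO for 1 hr at 37 C, 5% CO2. Blue fluorescence was read at 405/460 nm, with triamterene as reference fluorophore.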
# [8] = target: Glucocorticoid receptor (Homo sapiens) (UniProt P04150); experiment: qHTS assay to identify small molecule agonists of the glucocorticoid receptor (GR) signaling pathway (AID 720691; active = well fitted activation curve with a large enough effect in the signal ratio in the repeat runs, not every such curve was filed as active; the % refers to the signal ratio)
# Method in brief: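 Agonist mode in a HeLa line carrying a GRE-controlled beta-lactamase reporter. Compounds act for 18 h at 37 C before a 2 h room-temperature FRET substrate step and fluorescence reading.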
# [9] = target: Glucocorticoid receptor (Homo sapiens) (UniProt P04150); experiment: qHTS assay to identify small molecule antagonists of the glucocorticoid receptor (GR) signaling pathway (AID 720692; active = well fitted inhibition curve with a large enough effect in the signal ratio in the repeat runs, not every such curve was filed as active; the % refers to the signal ratio; also: potency is read from the fitted curve at half-maximal effect)
# Method in brief: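 Cells plated, rested 4 h at 37 C/5% CO2; compounds in DMSO pin-transferred; dexamethasone added to 5 nM final; 18 h at 37 C; B/G FRET substrate added, 2 h room temperature; fluorescence measured.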
# [10] = qHTS assay to test for compound auto fluorescence at 460 nm (blue) in HepG2 cell free culture (AID 720685)
# Method in brief: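 Compound (23 nL) or DMSO pinned into cell-free MEM with 10% FBS; blue fluorescence read at 405/460 nm excitation/emission, expressed as auto-fluorescence equivalency to triamterene.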
# Chain of Glucocorticoid receptor (Homo sapiens) (P04150 whole entry, looked up): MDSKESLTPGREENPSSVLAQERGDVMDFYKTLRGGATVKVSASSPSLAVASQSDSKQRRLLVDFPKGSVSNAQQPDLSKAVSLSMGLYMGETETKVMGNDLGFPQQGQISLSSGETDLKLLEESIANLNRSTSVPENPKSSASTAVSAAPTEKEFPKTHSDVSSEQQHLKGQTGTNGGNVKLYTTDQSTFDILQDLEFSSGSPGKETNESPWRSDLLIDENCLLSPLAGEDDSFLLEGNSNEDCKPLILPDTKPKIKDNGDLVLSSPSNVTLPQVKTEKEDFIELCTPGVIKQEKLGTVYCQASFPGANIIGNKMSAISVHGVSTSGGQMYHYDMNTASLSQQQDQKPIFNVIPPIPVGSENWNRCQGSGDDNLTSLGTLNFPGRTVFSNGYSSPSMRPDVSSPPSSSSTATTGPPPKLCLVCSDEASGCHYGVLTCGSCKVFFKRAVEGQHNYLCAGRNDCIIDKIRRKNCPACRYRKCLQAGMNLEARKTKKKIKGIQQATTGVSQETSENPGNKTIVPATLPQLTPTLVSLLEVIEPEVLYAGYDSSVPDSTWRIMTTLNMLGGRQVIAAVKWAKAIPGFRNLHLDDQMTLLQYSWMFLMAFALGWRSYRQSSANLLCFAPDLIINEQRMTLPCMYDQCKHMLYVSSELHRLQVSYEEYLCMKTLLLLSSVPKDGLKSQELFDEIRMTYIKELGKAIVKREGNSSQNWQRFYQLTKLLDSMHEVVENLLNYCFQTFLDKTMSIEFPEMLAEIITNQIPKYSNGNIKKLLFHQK
smiles,measurement,setting,value
C=CCc1cc(OC)c(O)c(C(=O)NCCO)c1,outcome,[1],inactive
same,outcome,[2],inactive
same,outcome,[3],inactive
same,outcome,[4],inactive
same,outcome,[5],inactive
same,outcome,[6],inactive
same,outcome,[7],inactive
same,Potency,[8],inactive
same,Potency,[9],inactive
CC(C)Nc1nc(N)nc(Cl)n1,outcome,[1],inactive
same,outcome,[2],inactive
same,outcome,[3],inactive
same,outcome,[4],inactive
same,outcome,[5],inactive
same,outcome,[6],inactive
same,outcome,[7],inactive
same,Potency,[8],inactive
same,Potency,[9],inactive
NNS(=O)(=O)c1ccc(Oc2ccc(S(=O)(=O)NN)cc2)cc1,outcome,[1],inactive
same,outcome,[2],inactive
same,outcome,[3],inactive
same,outcome,[4],inactive
same,outcome,[5],inactive
same,outcome,[6],inactive
same,outcome,[7],inactive
COC(=O)C(C)O (stereo not given),outcome,[1],inactive
same,outcome,[2],inactive
same,outcome,[3],inactive
same,outcome,[4],inactive
same,outcome,[5],inactive
same,outcome,[6],inactive
same,outcome,[7],inactive
C[C@]12C(=O)OC(=O)[C@H]1[C@H]1C=C[C@@H]2C1,outcome,[1],inactive
same,outcome,[2],inactive
same,outcome,[3],inactive
same,outcome,[4],inactive
same,outcome,[5],inactive
same,outcome,[10],inactive
same,outcome,[7],inactive
same,Potency,[9],inactive
CCN(CC)CCNC(=O)COc1ccc(Cl)cc1,outcome,[1],inactive
same,outcome,[2],inactive
same,outcome,[3],inactive
same,outcome,[4],inactive
same,outcome,[5],inactive
same,outcome,[6],inactive
same,outcome,[7],inactive
same,Potency,[9],inactive
CC1=NN(c2cc(Cl)c(S(=O)(=O)O)cc2Cl)C(=O)C1N=Nc1ccc(S(=O)(=O)O)cc1 (stereo not given),outcome,[1],inactive
same,outcome,[2],inactive
same,outcome,[3],inactive
same,outcome,[4],inactive
same,outcome,[10],inactive
same,outcome,[6],inactive
CC1CN(c2ccccc2)NC1=O (stereo not given),outcome,[1],inactive
same,outcome,[2],inactive
same,outcome,[3],inactive
same,outcome,[4],inactive
same,outcome,[5],inactive
same,outcome,[6],inactive
same,outcome,[7],inactive
same,Potency,[8],inactive
Cc1c(-c2ccccc2)oc2c(C(=O)OCCN3CCCCC3)cccc2c1=O,"fluorescence, % of fluorescein",[1],-0.0807% [at 18.6 µM]
same,"fluorescence, % of fluorescent control",[2],0.0764% [at 18.6 µM]
same,activity change,[3],-0.0846% [at 18.6 µM]
same,"fluorescence, % of fluorescent control",[4],-0.0474% [at 18.6 µM]
same,"fluorescence, % of Rose Bengal",[5],-0.137% [at 18.6 µM]
same,"fluorescence, % of fluorescein control",[6],0.0304% [at 18.6 µM]
same,"fluorescence, % of fluorescent control",[7],-0.0666% [at 18.6 µM]
same,Potency,[9],inactive
C[C@]12CCC(=O)C=C1CC[C@@H]1[C@@H]2CC[C@@]2(C)[C@H]1CC[C@]2(O)C(=O)CO,outcome,[1],inactive
same,outcome,[2],inactive
same,outcome,[3],inactive
same,outcome,[4],inactive
same,outcome,[5],inactive
same,outcome,[6],inactive
same,outcome,[7],inactive
same,Potency,[9],338 nM (active)
CCC(=O)Nc1ccc(O)cc1,outcome,[1],inactive
same,outcome,[2],inactive
same,outcome,[3],inactive
same,outcome,[4],inactive
same,outcome,[5],inactive
same,outcome,[6],inactive
same,outcome,[7],inactive
same,Potency,[8],inactive
same,Potency,[9],inactive
COC(C)CCO (stereo not given),outcome,[1],inactive
same,outcome,[2],inactive
same,outcome,[3],inactive
same,outcome,[4],inactive
same,outcome,[5],inactive
same,outcome,[6],inactive
same,outcome,[7],inactive
CCCCCCCCCCCCOCCOS(=O)(=O)O,outcome,[1],inactive
same,outcome,[2],inactive
same,outcome,[3],inactive
same,outcome,[4],inactive
same,outcome,[10],inactive
same,outcome,[6],inactive
same,outcome,[7],inactive
O=C1Nc2ccc([N+](=O)[O-])cc2C1=O,outcome,[1],inactive
same,outcome,[2],inactive
same,outcome,[3],inactive
same,outcome,[4],inactive
same,outcome,[5],inactive
same,outcome,[6],inactive
same,outcome,[7],inactive
same,Potency,[8],inactive
same,Potency,[9],inactive
CCCCNC(=S)NCCCC,outcome,[1],inactive
same,outcome,[2],inactive
same,outcome,[3],inactive
same,outcome,[4],inactive
same,outcome,[5],inactive
same,outcome,[6],inactive
same,outcome,[7],inactive
same,Potency,[9],inactive
COc1ccccc1N1CCN(CCCNc2cc(=O)n(C)c(=O)n2C)CC1,outcome,[1],inactive
same,outcome,[2],inactive
same,outcome,[3],inactive
same,outcome,[4],inactive
same,outcome,[10],inactive
same,outcome,[6],inactive
same,outcome,[7],inactive
C=Cc1ccccc1,outcome,[1],inactive
same,outcome,[2],inactive
same,outcome,[3],inactive
same,outcome,[4],inactive
same,outcome,[5],inactive
same,outcome,[6],inactive
same,outcome,[7],inactive
C=C(C)C(=O)OCCOP(=O)(O)O,outcome,[1],inactive
same,outcome,[2],inactive
same,outcome,[3],inactive
same,outcome,[4],inactive
same,outcome,[5],inactive
same,outcome,[7],inactive
same,Potency,[8],inactive
same,Potency,[9],inactive
Cc1nc(-c2ccccn2)ncc1C(=O)Nn1cc(C)c2cc(F)ccc21,outcome,[1],inactive
same,outcome,[2],inactive
same,outcome,[3],inactive
same,outcome,[4],inactive
same,outcome,[5],inactive
same,outcome,[6],inactive
same,outcome,[7],inactive
same,Potency,[9],inactive
CN(C)Cc1ccccc1,outcome,[1],inactive
same,outcome,[2],inactive
same,outcome,[3],inactive
same,outcome,[4],inactive
same,outcome,[5],inactive
same,outcome,[6],inactive
same,outcome,[7],inactive
same,Potency,[8],inactive
same,Potency,[9],inactive
CC1=C(O)C(=O)OC1C (stereo not given),outcome,[1],inactive
same,outcome,[2],inactive
same,outcome,[3],inactive
same,outcome,[4],inactive
same,outcome,[5],inactive
same,outcome,[10],inactive
same,outcome,[7],inactive
same,Potency,[9],inactive
NCCC(O)(P(=O)(O)O)P(=O)(O)O,outcome,[1],inactive
same,outcome,[2],inactive
same,outcome,[3],inactive
same,outcome,[4],inactive
same,outcome,[5],inactive
same,outcome,[10],inactive
same,outcome,[7],inactive
same,Potency,[9],inactive
CCc1nnc(NS(=O)(=O)c2ccc(N)cc2)s1,outcome,[1],inactive
same,outcome,[3],inactive
same,outcome,[4],inactive
same,outcome,[5],inactive
same,outcome,[10],inactive
same,outcome,[6],inactive
same,outcome,[7],inactive
CCCCCOc1ccc(C2SC(=O)NC2=O)cc1OCC (stereo not given),outcome,[1],inactive
same,outcome,[2],inactive
same,outcome,[3],inactive
same,outcome,[4],inactive
same,outcome,[6],inactive
same,outcome,[7],inactive
Cc1ccc(C)c(N)c1,outcome,[1],inactive
same,outcome,[2],inactive
same,outcome,[3],inactive
same,outcome,[4],inactive
same,outcome,[10],inactive
same,outcome,[6],inactive
same,outcome,[7],inactive
same,Potency,[8],inactive
same,Potency,[9],inactive
O=C1N(c2ccccc2)c2ccccc2C1(Cc1ccncc1)Cc1ccncc1,outcome,[1],inactive
same,outcome,[2],inactive
same,outcome,[3],inactive
same,outcome,[4],inactive
same,outcome,[10],inactive
same,outcome,[6],inactive
same,outcome,[7],inactive
same,Potency,[8],inactive
same,Potency,[9],inactive
CCCCCCCCCCCCCCCCOP(=O)([O-])OCC[N+](C)(C)C,outcome,[1],inactive
same,outcome,[2],inactive
same,outcome,[3],inactive
same,outcome,[4],inactive
same,outcome,[10],inactive
same,outcome,[6],inactive
same,outcome,[7],inactive
same,Potency,[8],inactive
CCCCCCCOC(=O)CCC,outcome,[1],inactive
same,outcome,[2],inactive
same,outcome,[3],inactive
same,outcome,[4],inactive
same,outcome,[10],inactive
same,outcome,[6],inactive
same,outcome,[7],inactive
same,Potency,[8],inactive
